Results: publication PMC4336329 (PLoS ONE, 2015)
About 14,000 (4.5%) of roughly 310,000 compounds showed an effect of 50% or more. Effects have a minus sign here. The list comes from a sample in which strong results are over-represented; it also holds similar structures and randomly drawn compounds.

Biological target: human ether-à-go-go-related gene (hERG) potassium channel (human, UniProt Q12809)
Experiment: primary screen, population patch clamp on CHO cells stably expressing hERG; higher = less effect of the substance
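Further: peak tail current of the secondary pulse compared with the same well before compound.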

Chain of human ether-à-go-go-related gene (hERG) potassium channel (Q12809 whole entry, looked up): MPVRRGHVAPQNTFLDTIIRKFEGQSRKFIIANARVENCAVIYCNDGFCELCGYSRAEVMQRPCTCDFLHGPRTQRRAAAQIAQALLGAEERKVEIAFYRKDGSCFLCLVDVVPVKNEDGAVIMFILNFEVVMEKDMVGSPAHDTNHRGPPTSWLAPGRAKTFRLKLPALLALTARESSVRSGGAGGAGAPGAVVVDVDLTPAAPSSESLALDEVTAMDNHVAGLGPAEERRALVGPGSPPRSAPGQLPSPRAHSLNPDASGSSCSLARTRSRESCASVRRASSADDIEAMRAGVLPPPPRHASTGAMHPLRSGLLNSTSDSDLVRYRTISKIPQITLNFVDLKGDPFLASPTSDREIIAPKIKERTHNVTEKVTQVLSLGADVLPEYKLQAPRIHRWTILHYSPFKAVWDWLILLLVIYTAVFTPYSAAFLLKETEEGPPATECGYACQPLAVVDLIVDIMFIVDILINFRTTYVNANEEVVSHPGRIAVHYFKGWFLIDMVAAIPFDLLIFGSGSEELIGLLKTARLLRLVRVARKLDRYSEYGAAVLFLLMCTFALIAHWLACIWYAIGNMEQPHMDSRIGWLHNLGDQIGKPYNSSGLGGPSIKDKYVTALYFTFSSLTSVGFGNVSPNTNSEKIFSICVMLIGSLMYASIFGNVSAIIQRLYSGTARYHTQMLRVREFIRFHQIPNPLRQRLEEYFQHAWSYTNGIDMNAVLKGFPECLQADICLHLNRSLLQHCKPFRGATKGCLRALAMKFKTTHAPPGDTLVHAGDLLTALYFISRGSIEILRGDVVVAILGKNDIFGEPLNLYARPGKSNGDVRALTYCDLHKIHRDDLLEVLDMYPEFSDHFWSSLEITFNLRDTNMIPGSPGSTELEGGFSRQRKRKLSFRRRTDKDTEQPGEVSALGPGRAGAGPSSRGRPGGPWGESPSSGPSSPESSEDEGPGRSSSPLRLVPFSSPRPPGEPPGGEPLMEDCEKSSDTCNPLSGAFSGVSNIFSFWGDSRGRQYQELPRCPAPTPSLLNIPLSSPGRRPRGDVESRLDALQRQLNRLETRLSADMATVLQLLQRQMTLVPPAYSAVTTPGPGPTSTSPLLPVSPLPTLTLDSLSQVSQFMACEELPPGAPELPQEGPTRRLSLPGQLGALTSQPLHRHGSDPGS

| SMILES | hERG current change (%, negative = inhibition) at 10uM [%] |
| --- | --- |
| Cc1cccc(C(=O)NCC(=O)N2CCN(S(=O)(=O)/C=C/c3ccccc3)CC2)c1 | -18.5 |
| Cc1ccc(-n2cc(CNCCN3CCOC3=O)c(-c3ccc(F)cc3)n2)cc1 | -63.2 |
| O=C(CSc1nnc(COc2cccc3ccccc23)o1)N1c2ccccc2CCc2ccccc21 | 7.68 |
| COc1ccc(Cc2nnc(NS(C)(=O)=O)s2)cc1 | 3.9 |
| COc1ccc(OCC(=O)N2CCN(C(=O)c3ccco3)CC2)cc1 | -32.3 |
| O=C(c1ccc(F)cc1)N1CCC2(CC1)OCCO2 | 19 |
| CCC(CC)C(=O)Nc1ccc(-c2cn3cccnc3n2)cc1 | 4.74 |
| C/C(=N\NC(=O)c1ccco1)c1ccc(NC(=O)c2cccs2)cc1 | 5.09 |
| Cc1ccc2c(c1)C1CN(C)CCC1N2C(=O)COc1ccc(N(C)C(=O)c2ccccc2)cc1 (stereo not shown) | -11.6 |
| CCCn1c(CN2CCN(C(=O)c3ccco3)CC2)nc2c1c(=O)n(C)c(=O)n2C | -10.3 |
| Cc1cc(C)nc(Nc2ncn[nH]2)n1 | -73.3 |
| CCCCC1CC1C(=O)Nc1ncc2c(n1)CC(C)(C)CC2=O (stereo not shown) | -57.5 |
| O=C(NCCCl)Nc1cc([N+](=O)[O-])ccc1Cl | 16.9 |
| Clc1ccc(-n2nnnc2-c2cnc3ccccc3c2-c2ccccc2)cc1 | 1.26 |
| O=C1N=C(N2CCCCC2)S/C1=C\c1ccc(Cl)cc1 | 9.15 |
| O=C(Cc1cccs1)Nc1cccc(C(=O)Nc2ccco2)c1 | -37.9 |
| Cc1ccc(NC(=O)NCCN2CCN(C(=O)Nc3ccc(C)cc3)CC2)cc1 | -36.4 |
| CCCOc1ccc(C(=O)Nc2ccc(N3CCN(C(=O)c4ccco4)CC3)cc2)cc1 | 13.2 |
| COc1ccc(F)cc1C(=O)C1CCCN(Cc2ccc3c(c2)OCCO3)C1 (stereo not shown) | -54.3 |
| CCN(CC)CCNc1nc2c(c(=O)[nH]c(=O)n2C)n1CC(O)COc1ccc(Cl)cc1Cl (stereo not shown) | -70.2 |

| SMILES | hERG current change (%, negative = inhibition) at 10uM [%] |
| --- | --- |
| CCCCn1c(CCC)nc([N+](=O)[O-])c1Sc1ccc(Cl)cn1 | -53.2 |
| O=C1N=C(N2CCCC2)S/C1=C\c1cn[nH]c1-c1ccccc1 | -4.48 |
| CCOC(=O)N1CCC(NC(=O)c2ccc(Cl)cc2)CC1 | -14.5 |
| CN1CCC(=O)N([C@H](CSc2ccccc2)Cc2ccccc2)CC1 | -45.8 |
| CCOc1cccc2cc(-c3csc(NC(=O)CCC(=O)NCCCN4CCC(C)CC4)n3)c(=O)oc12 | -44.6 |
| Cn1c(O)c(C=NCCN2CCNCC2)c(=O)[nH]c1=O | 13.6 |
| COc1cccc(NC(=O)NC2CCN(CC(=O)Nc3ccccc3[N+](=O)[O-])CC2)c1 | -39.4 |
| O=C(COc1ccccc1)N1CCN(C2CCCC2)CC1.O=C(O)C(=O)O | -13.2 |
| COCCCn1c(SCC(=O)Nc2ccccc2)nnc1-c1ccncc1 | -6.82 |
| CCn1nc(C)c(CN2CCC(C(=O)Nc3cccc(-c4cccc(Cl)c4)c3)CC2)c1C | -65 |
| Cc1ccc(N2C(=O)NC(=O)/C(=C\c3cn(CC(=O)O)c4ccccc34)C2=O)cc1 | 16.8 |
| COc1ccccc1COCC(O)CNCC1(N2CCCCC2)CCCCC1.O=C(O)C(=O)O (stereo not shown) | -30.9 |
| O=C(COc1coc(CN2CCc3ccccc3C2)cc1=O)Nc1ccc([N+](=O)[O-])cc1 | -31.7 |
| CCN1CCN(CCOc2ccc(Br)cc2C)CC1.O=C(O)C(=O)O | -46.6 |
| Cc1cc(Nc2cccc(F)c2)n2nc(C)nc2n1 | -12.1 |
| CC(C)CN1C=C2C(=O)C(C)(OC(=O)C3CCCC3)C(=O)C=C2C=C1c1ccsc1 (stereo not shown) | -0.438 |
| Cc1ccc(NC(=O)c2nc(S(=O)(=O)Cc3ccccc3C)ncc2Cl)cc1C | 2.81 |
| COc1cc(/C=C/C(=O)O)cc(S(=O)(=O)Nc2ccc3nc(C)sc3c2)c1OC | 26.5 |
| CCCOc1ccc(N2C(=O)CC(NCc3cccs3)C2=O)cc1 (stereo not shown) | -18.6 |
| O=C1CC2(CCN(C(=O)c3ccc(Br)cc3)CC2)Oc2ccccc21 | -73.5 |
